# Screen size: about 52,000 compounds; about 4,300 (8.3%) were called active. Shown is part of a subset that was picked to be rich in actives. Unmarked numbers belong to inactive results. Rule as the data show it: active = survival mostly below about 52% (no sharp cut-off); inactive = mostly above about 56%.
# System: DeltatarO mutant
# Test: S. aureus survival, RN4220 and DeltatarO strains – OD600, teichoic acid synthesis inhibitors, primary screen (AID 463173)
# Details: S. aureus RN4220 wild type/DeltatarO growth, OD600, 18 h, stronger effect = lower value, screened at 18.75 µg/mL (by protocol)
row,Structure (SMILES),survival
1,CC(C)(C)OC(=O)N1CCC(c2nnc(SCc3ccccc3F)o2)CC1,57%
2,COc1ccc(S(=O)(=O)c2c(O)c3ccc(C(=O)NCc4ccc(F)cc4)cc3[nH]c2=O)cc1,108%
3,CCCN1CCc2nc(N3CCN(CC)CC3)ncc2C1,72%
4,CCOc1ccc(-n2c(CC)nc3c(cnn3-c3ccc(Cl)cc3)c2=O)cc1,46%
5,O=C(Cn1c(=O)c2cccn2c2ccccc21)Nc1cc(F)ccc1F,44%
6,COc1ccc(NC(=O)C2=C(C)C(=O)OC23CCN(C(C)C)CC3)cc1Cl,83%
7,Clc1ccc(NC2CCCCC2)nn1,66% (active)
8,CC(C)(C)N(Cc1ccccc1)C(=O)CSc1nnc(CNc2ccc(F)cc2)o1,74%
9,CCc1ccc(S(=O)(=O)c2nnn3c2nc(Nc2cc(OC)cc(OC)c2)c2cc(Cl)ccc23)cc1,102%
10,Cc1ccc(-c2nc3cc(C(C)C)ccc3o2)cc1NC(=O)c1cc([N+](=O)[O-])ccc1N1CCOCC1,62%
11,Cc1ccccc1Cn1cc(S(=O)(=O)c2ccc(F)cc2)c(=O)c2cc3c(cc21)OCO3,68%
12,O=C(Nc1cccc(Br)c1)c1cc(-c2ccc3c(c2)OCCO3)on1,47%
13,COc1ccc2c(c1)CC(C(=O)Nc1cc(OC)c(OC)c(OC)c1)CO2 (stereo unspecified),83%
14,Cc1ccc(C)c(-n2nnc(C(=O)Nc3ccc(Br)cc3)c2C)c1,18% (active)
15,COc1ccccc1N1CCN(C(=O)CSc2nc3ccccc3nc2Cc2ccccc2)CC1,101%
16,CCc1nnc(NC(=O)c2cc(=O)c3cc(C)c(C)cc3o2)s1,36% (active)
17,Cn1c(-c2ccccc2)cnc1NCc1ccccc1O,46% (active)
18,N#C/C(=C\C1CC=CCC1)c1nc2ccccc2[nH]1 (stereo unspecified),86%
19,CC1CCc2c(sc3nnn(Cc4ccc(F)cc4)c(=O)c23)C1 (stereo unspecified),-1% (active)
20,Cc1ccc(SCC(=O)Nc2cccc(-c3nc4cc(Cl)ccc4o3)c2C)cc1,60%
21,O=C(CSc1nc2nccnc2c(=O)n1CCc1c[nH]c2ccccc12)Nc1ccccc1F,46% (active)
22,CCC(C)c1ccc2oc(-c3ccc(NC(=O)c4cc5ccccc5o4)cc3)nc2c1 (stereo unspecified),46% (active)
23,O=C1C2C(C(=O)N1CCO)C1C=CC2C12CC2 (stereo unspecified),100%

row,Structure (SMILES),survival
1,CCCn1c2c(c(O)c(C(=O)Nc3ccccc3F)c1=O)CCCC2,93%
2,CCOc1ccc(CCNC(=O)CN2C(=O)c3cccnc3Oc3ccc(C)cc32)cc1OCC,67%
3,COc1ccc(C(C(=O)Nc2ccc(C(C)C)cc2)N(C)C(=O)Cc2cccs2)cc1 (stereo unspecified),127%
4,COc1ccc(-n2c(=O)c3c4c(sc3n(Cc3cc(C)ccc3C)c2=O)CN(C(C)=O)CC4)c(OC)c1,93%
5,Cc1ccc(Cn2c(CN3CCC(C(=O)NCC(C)c4ccccc4)CC3)cc3ccccc32)cc1 (stereo unspecified),113%
6,CCCCCOC(=O)CSc1ncnc2c1sc1nc(N3CCOCC3)c3c(c12)CCCC3,71%
7,CCCCN(C)c1nc2c(S(=O)(=O)c3ccc(CC)cc3)nnn2c2ccc(Cl)cc12,76%
8,CCc1nn(CC(=O)NCCN(CC(C)C)CC(C)C)c(=O)c2cc3sc(C)cc3n12,68%
9,CCC(CC)C(=O)Nc1cc(-c2nc3cccnc3s2)ccc1C,57% (active)
10,COc1ccc(NC(=O)c2cc3c(C)nn(-c4ccccc4)c3s2)c(OC)c1,59%
11,O=C(NCCCN1CCOCC1)c1ccc2c(c1)N(Cc1ccccc1)C(=O)c1ccccc1S2,98%
12,CCn1c(=O)c(C(=O)Nc2cc(OC)c(OC)c(OC)c2)nc2ccccc21,89%
13,COc1ccc(NC(=O)Cn2c(CCC(=O)O)ccc2-c2ccccc2)cc1Cl,61%
14,CC(C)(C)C1CCc2oc3ccc(NS(=O)(=O)c4ccc(C(=O)O)cc4)cc3c2C1 (stereo unspecified),16% (active)
15,COc1ccccc1CCNC(=O)c1cccn1-c1nnc(N2CCCCC2)s1,95%
16,CCc1nc2ccc(C(=O)NCCc3ccc(OC)cc3OC)cc2nc1CC,68%
17,CCS(=O)(=O)c1nnnn1-c1ccccc1,9% (active)
18,COc1ccc(C(=O)NCc2ccc3c(c2)CCN3C(=O)c2cccc(C)c2)cc1OC,119%
19,CCOC(=O)c1cnc2c(Cl)c(Cl)ccc2c1NCCN1CCOCC1,42% (active)
20,O=C(Cn1nc(-c2ccccc2)ccc1=O)NCC1COCCO1 (stereo unspecified),92%
21,CCC(=O)N1c2ccc(S(=O)(=O)NCCc3ccccc3)cc2CC1C (stereo unspecified),77%
22,CCCN(C(=O)Cn1c(=O)oc2cc(Cl)ccc21)c1ccc(C(C)C)cc1,15% (active)
23,CCc1cccc(CC)c1NS(=O)(=O)c1ccc2c(c1)CCN2C(=O)C1CC1,90%

row,Structure (SMILES),survival
1,CCOC(=O)c1cc(-c2ccc(OC)cc2)n(CCC(=O)Nc2cccc(C)c2C)c1C,93%
2,O=C(Nc1ccccc1)C1CCN(S(=O)(=O)c2ccc3c(c2)CCCN3C(=O)C2CCC2)CC1,95%
3,O=C1CC(c2nc3ccccc3n2CCC2CCCCC2)CN1c1ccccc1Cl (stereo unspecified),21% (active)
4,CCOC(=O)c1cc(S(=O)(=O)Nc2ccc(OC)c(Cl)c2)[nH]n1,-4% (active)
5,COc1cccc(C(=O)Nc2nc(-c3nnn(-c4cccc(Cl)c4C)c3C)ns2)c1,-5% (active)
6,CCOC(=O)c1ccc(CN(Cc2ccccc2C)S(=O)(=O)c2ccc(F)c(C(=O)Nc3cccc(OC)c3)c2)cc1,75%
7,O=C(NCc1ccc(F)cc1)c1ccc2c(c1)N(Cc1ccc(F)cc1Cl)C(=O)CS2,57%
8,CCCNC(=O)c1cc2nc(-c3ccc(Br)cc3)cc(C(F)(F)F)n2n1,51% (active)
9,CSc1cccc(-c2nnc(NC(=O)c3ccc4c(c3)OCCO4)o2)c1,72%
10,CC1CCN(c2nc3c(S(=O)(=O)c4ccc(Cl)cc4)nnn3c3ccsc23)CC1,113%
11,COc1ccc(CNCCC(c2ccc3c(c2)OCO3)c2ccccc2OC)cc1 (stereo unspecified),1% (active)
12,CCCCCC(=O)Nc1ccc(NC(=O)c2cc3ccccc3o2)c(OC)c1,68%
13,CSc1ccc(CNC(=O)c2cc3c(=O)n(Cc4ccco4)ccc3nc2C)cc1,94%
14,COc1ccc(NC(=O)C(C)N2Cc3ccccc3C2=O)cc1OC (stereo unspecified),101%
15,Cc1ccc(-n2ncc3c(=O)n(Cc4ccccc4C)cnc32)cc1C,127%
16,Cc1ccccc1-c1ccnc2c(-c3ccc(F)cc3)c(C)nn12,6% (active)
17,COc1ccc(N2CCN(C(CNC(=O)C(=O)NCc3ccc(C)cc3)c3cccnc3)CC2)cc1 (stereo unspecified),61%
18,CC(=O)Nc1ccc(NC(=O)C(NS(=O)(=O)c2ccc(Br)s2)c2ccccc2)cc1 (stereo unspecified),93%
19,CCOC(=O)c1ccc(CN(Cc2ccccc2C)S(=O)(=O)c2ccc(F)c(C)c2)cc1,80%
20,O=C(NCC1CCCO1)C12CC3CC(CC(C3)C1)C2 (stereo unspecified),109%
21,Cn1cc(C(c2ccccc2)c2ccc(Cl)s2)c2ccccc21 (stereo unspecified),102%
22,CCN1c2ccccc2-c2nc(SCC(=O)NCc3ccc(Cl)cc3)ncc2S1(=O)=O,46% (active)
23,Oc1ccc(N=Cc2ccccc2O)cc1,109%

row,Structure (SMILES),survival
1,CC(NC(=O)c1cc2ccccn2n1)c1ccccc1 (stereo unspecified),75%
2,CCOc1ccccc1NC(=O)c1ccc2c(c1)CCCN2S(C)(=O)=O,81%
3,O=C(Cc1ccccc1)Nc1sc2c(c1C(=O)Nc1ccc(Br)cc1)CCC2,55%
4,Cc1cccc(OCCCSc2nc(-c3ccc(C(C)(C)C)cc3)nc3cc(=O)[nH]n23)c1C,102%
5,COc1ccc(NC(=O)CN2C(=O)C(=O)c3ccccc32)c(OC)c1,52% (active)
6,CCOC(=O)c1ccc(NC(=O)Nc2cccc(OCc3cc(=O)n4ccc(C)cc4n3)c2)cc1,68%
7,COc1ccc(NC(=O)Cn2c(=O)n(Cc3ccccc3)c(=O)c3oc4ccccc4c32)cc1Cl,85%
8,O=C(Cn1c(=O)n(-c2ccccc2Cl)c(=O)c2sc3ccccc3c21)N1CCCC1,80%
9,O=S(=O)(c1ccccc1)N1CCC(O)(c2ccccc2)C2CCCCC21 (stereo unspecified),73%
10,COc1cccc(CNC(=O)Cn2nc(N3CCN(c4ccccc4OC)CC3)ccc2=O)c1,86%
11,COC(=O)c1ccc(NC(=O)C(=O)NCCc2csc3nc(-c4ccccc4F)nn23)cc1,76%
12,CCC(CC)C(=O)Nc1nnc(C(C)(C)C)s1,95%
13,CCOc1ccc(CNCCSc2nnnn2C)cc1OC,65%
14,CC(C)OCCCN1C(=O)c2[nH]nc(-c3ccccc3O)c2C1c1ccccc1F (stereo unspecified),46%
15,Cc1cc(C)cc(-n2cnc3cc(C(=O)NC4CCCCCC4)ccc32)c1,95%
16,COc1ccc(C(=O)N(Cc2ccco2)Cc2ccccc2F)cc1Cl,98%
17,Cc1cc(C)cc(NC(=O)Nc2ccc3nc(N4CCN(C)CC4)cc(C)c3c2)c1,117%
18,COc1ccc(-c2cn3c(n2)sc2cc(C(=O)NCCCN4CCCCC4)ccc23)cc1,69%
19,COc1cc(NC(=O)CCN2CCN(c3ccccc3)CC2)cc(OC)c1,150%
20,COC(=O)c1ccc(NC(=O)Cc2coc3cc(C)ccc23)cc1,91%
21,O=C(NCC(c1ccco1)S(=O)(=O)c1cccs1)c1ccc(Cl)cc1 (stereo unspecified),102%
22,CCOC(=O)c1ccccc1NC(=O)N1CCC(CN2CCCCC2)CC1,83%

# From PubChem BioAssay AID463173 (ICCB-Longwood Screening Facility, Harvard Medical School, 2010)
